The record followed here is PubChem BioAssay (Tox21).

Assay [1] can be described thus: qHTS assay to identify small molecule antagonists of the thyroid receptor (TR) signaling pathway - cell viability counter screen (AID 743064). Note: nearly all actives have a fitted effect of over 50% in size. Put shortly: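 In rat pituitary GH3.TRE-Luc reporter cells co-exposed to compound and 1 nM T3 for 23.5 h, cytotoxicity was assessed with CellTiter-Fluor in the same wells, read by fluorescence.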
In general terms: In qHTS, concentration-response curves come from the screen itself.

The nature of assay [2]: qHTS assay to identify small molecule antagonists of the thyroid receptor (TR) signaling pathway (AID 743065). Note: series mostly up to about 70 µM; nearly all actives have a fitted effect of over 55% in size. Put shortly:
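Antagonism measured as loss of luciferase signal in GH3 cells stably carrying a TRE-luciferase reporter, co-treated with compound and T3 (1 nM final) for 23.5 h at 37 C. Viability was read in the same well by CellTiter-Fluor.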

Assay [3] relates to thyroid hormone receptor (rat, GH3 cells). Kind of assay: qHTS assay to identify small molecule agonists of the thyroid receptor (TR) signaling pathway (AID 743066; calls by dose curve).
The target of assay [4] is Estrogen receptor (Homo sapiens) (UniProt P03372). The assay can be described thus: qHTS assay to identify small molecule antagonists of the estrogen receptor alpha (ER-alpha) signaling pathway (AID 743069; active = well fitted curve in the direction sought with a large enough effect in the signal ratio in the repeat runs, not every such curve was filed as active; the % refers to the signal ratio). A digest of the protocol:
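Antagonist mode: compounds in DMSO were co-added with 17beta-estradiol to ER-alpha-bla HEK293 cells (2% charcoal-stripped serum) and left 18 h at 37C. Reporter inhibition was measured as FRET fluorescence after 2 h LiveBLAzer substrate at room temperature.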

Assay [5] is described as follows: qHTS assay to identify small molecule antagonists of the estrogen receptor alpha (ER-alpha) signaling pathway - cell viability counter screen (AID 743074; calls by dose curve;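 note: HEK293 cells carrying ER-alpha-UAS-bla reporter stimulated with 17beta-estradiol; nearly all actives have a fitted effect of over 45% in size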).
Assay [6] addresses Estrogen receptor (Homo sapiens) (UniProt P03372). Kind of assay: qHTS assay to identify small molecule agonists of the estrogen receptor alpha (ER-alpha) signaling pathway (AID 743075; calls by dose curve;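 note: HEK293 GripTite cells with ER-alpha and UAS-driven beta-lactamase reporter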; note: potency is the fitted concentration of half-maximal effect).
The target is the same in assay [7]. The assay can be described thus: qHTS assay to identify small molecule agonists of the estrogen receptor alpha (ER-alpha) signaling pathway using the BG1 cell line (AID 743079). Note: nearly all actives have a fitted effect of over 20% in size. Note: potency is the fitted concentration of half-maximal effect.
Assay [8] can be described thus: qHTS assay to identify small molecule antagonists of the estrogen receptor alpha (ER-alpha) signaling pathway using the BG1 cell line (AID 743080; calls by dose curve;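 note: BG1 cells stimulated with 17beta-estradiol alongside compound; series mostly up to about 70 µM; nearly all actives have a fitted effect of over 25% in size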). Put shortly: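 BG1Luc4E2, endogenous ER-alpha, 4xERE-luc; 5 d charcoal-stripped FBS, phenol red free; 24 h plating; cpd + 17beta-estradiol 21.5 h, 37 C/5% CO2; CellTiter-Fluor viability 30 min, then ONE-Glo luciferase 30 min RT.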

The nature of assay [9]: qHTS assay to identify small molecule antagonists of the estrogen receptor alpha (ER-alpha) signaling pathway using the BG1 cell line - cell viability counter screen (AID 743081).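 Note: compound given together with 17beta-estradiol as the ER stimulus; series mostly up to about 70 µM; nearly all actives have a fitted effect of over 45% in size.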
The target in another assay is Aromatase (Homo sapiens) (UniProt P11511). Kind of assay: qHTS assay to identify aromatase inhibitors (AID 743083). Note: series mostly up to about 70 µM; nearly all actives have a fitted effect of over 55% in size.
Assay [10] is described as follows: qHTS assay to identify aromatase inhibitors - cell viability counter screen (AID 743084).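 Note: cells stimulated with testosterone during compound exposure; nearly all actives have a fitted effect of over 55% in size.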
Assay [11] concerns the target Aryl hydrocarbon receptor (Homo sapiens) (UniProt P35869). Kind of assay: qHTS assay to identify small molecule that activate the aryl hydrocarbon receptor (AhR) signaling pathway (AID 743085).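 Note: HG2L7.5c1 human HepG2 liver cells with stably integrated DRE-driven firefly reporter; series mostly up to about 70 µM; nearly all actives have a fitted effect of over 15% in size.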 A digest of the protocol:
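AhR agonist activity is inferred from enhanced light output of a DRE-controlled firefly luciferase reporter in HepG2 cells, measured with ONE-Glo following 24 h treatment at 37C.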

Assay [12] can be described thus: qHTS assay to identify small molecule that activate the aryl hydrocarbon receptor (AhR) signaling pathway - cell viability counter screen (AID 743086). Note: series mostly up to about 70 µM; nearly all actives have a fitted effect of over 45% in size. Put shortly: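 Cytotoxicity counter screen: CellTiter-Fluor signal (30 min, 37 C) in 4000 HepG2 cells/well carrying the DRE-luciferase reporter, following 24 h compound exposure at 37 C.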
The target in assay [13] is Peroxisome proliferator-activated receptor gamma (Homo sapiens) (UniProt P37231). The assay can be described thus: qHTS assay to identify small molecule agonists of the peroxisome proliferator-activated receptor gamma (PPARg) signaling pathway (AID 743094; active = well fitted activation curve with a large enough effect in the signal ratio in the repeat runs, not every such curve was filed as active; the % refers to the signal ratio). Put shortly:
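Cell-based bla reporter, HEK293H background, PPARg-driven UAS. Pre-incubation 5 h, 37C, 5% CO2. Compound 17 h, 37C. Substrate 1 h RT; fluorescence.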

Assay [14] can be described thus: qHTS assay for small molecule agonists of the antioxidant response element (ARE) signaling pathway (AID 743202; active = well fitted activation curve with a large enough effect in the signal ratio in the repeat runs, not every such curve was filed as active; the % refers to the signal ratio). A digest of the protocol: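 After 16 hours of compound treatment at 37 C, HepG2 cells with a stably integrated ARE-driven beta-lactamase reporter were loaded 2 hours at room temperature with LiveBLAzer B/G FRET substrate and fluorescence intensity measured.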

Assay [15] is described as follows: qHTS assay for small molecule agonists of the antioxidant response element (ARE) signaling pathway - cell viability counter screen (AID 743203; calls by dose curve; note: nearly all actives have a fitted effect of over 55% in size). A digest of the protocol:
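Measured in the same wells as the beta-lactamase ARE reporter, this read-out is CellTiter-Glo luminescence from HepG2 ARE-bla cells given compounds for 16 hrs.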

A short description of assay [16]: qHTS assay for small molecule activators of the heat shock response signaling pathway - cell viability counter screen (AID 743209). Note: nearly all actives have a fitted effect of over 50% in size. A digest of the protocol:
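Same-well multiplex: after 2.5 h room-temperature incubation with LiveBLAzer B/G substrate and fluorescence reading, CellTiter-Glo reagent was added to HSE-bla HeLa cells that had received compound for 5 h at 37 C; luminescence read after 30 min.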

Assay [17] can be described thus: qHTS assay for small molecule activators of the heat shock response signaling pathway (AID 743210; active = well fitted activation curve with a large enough effect in the signal ratio in the repeat runs, with a control signal flat, not every such curve was filed as active; the % refers to the signal ratio; note: series mostly up to about 63 µM). Put shortly: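 Compound exposure lasted 5 h at 37 C in HeLa cells carrying a heat-shock-element-driven beta-lactamase reporter. Read-out: fluorescence intensity after 2.5 h room-temperature loading with LiveBLAzer B/G FRET substrate.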
The nature of assay [18]: qHTS assay to identify small molecule antagonists of the peroxisome proliferator-activated receptor gamma (PPARg) signaling pathway - cell viability counter screen (AID 743194). Note: nearly all actives have a fitted effect of over 55% in size. A digest of the protocol:
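Viability was measured as CellTiter-Glo luminescence in GeneBLAzer PPARg UAS-bla HEK293H cells. These cells had been exposed 17 h at 37 C to compounds together with rosiglitazone at 50 nM final, with the beta-lactamase readout taken in the same wells.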

In assay [19] the target is Peroxisome proliferator-activated receptor gamma (Homo sapiens) (UniProt P37231). The assay can be described thus: qHTS assay to identify small molecule antagonists of the peroxisome proliferator-activated receptor gamma (PPARg) signaling pathway (AID 743191; calls by dose curve; note: series mostly up to about 63 µM; nearly all actives have a fitted effect of over 30% in size). Put shortly: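 Beta-lactamase reporter under UAS control in HEK293H PPARg-bla cells; compound treatment 17 h at 37C. Read-out: fluorescence intensity after 1 h room-temperature incubation with LiveBLAzer B/G FRET substrate.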

Records with an inconclusive call do not appear. The source holds several records for some structures; these can differ, active in one and inactive in another. Activity calls are given as the source filed them. Unless noted, calls come from the whole dose curve; as a rule, active = well fitted curve in the direction sought with a large enough effect in the repeat runs; inconclusive = weak or mixed curves; inactive = no such curve, though single readings can be large; an effect the other way counts as inactive or inconclusive.

Sequence of Peroxisome proliferator-activated receptor gamma (Homo sapiens) (P37231 whole entry, looked up): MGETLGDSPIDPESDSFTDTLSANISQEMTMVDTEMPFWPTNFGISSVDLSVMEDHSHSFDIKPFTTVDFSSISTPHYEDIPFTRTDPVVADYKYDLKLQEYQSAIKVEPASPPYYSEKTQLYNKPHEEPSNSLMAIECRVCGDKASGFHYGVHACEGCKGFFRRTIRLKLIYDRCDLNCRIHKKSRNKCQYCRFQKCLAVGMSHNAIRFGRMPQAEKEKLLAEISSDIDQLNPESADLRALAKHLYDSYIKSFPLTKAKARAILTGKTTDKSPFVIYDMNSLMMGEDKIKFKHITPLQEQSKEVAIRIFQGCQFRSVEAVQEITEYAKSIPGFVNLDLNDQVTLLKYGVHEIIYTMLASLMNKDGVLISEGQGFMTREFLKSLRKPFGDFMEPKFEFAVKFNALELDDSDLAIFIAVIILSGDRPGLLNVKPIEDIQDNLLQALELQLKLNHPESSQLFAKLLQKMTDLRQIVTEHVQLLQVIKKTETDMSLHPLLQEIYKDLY
Sequence of Aryl hydrocarbon receptor (Homo sapiens) (P35869 whole entry, looked up): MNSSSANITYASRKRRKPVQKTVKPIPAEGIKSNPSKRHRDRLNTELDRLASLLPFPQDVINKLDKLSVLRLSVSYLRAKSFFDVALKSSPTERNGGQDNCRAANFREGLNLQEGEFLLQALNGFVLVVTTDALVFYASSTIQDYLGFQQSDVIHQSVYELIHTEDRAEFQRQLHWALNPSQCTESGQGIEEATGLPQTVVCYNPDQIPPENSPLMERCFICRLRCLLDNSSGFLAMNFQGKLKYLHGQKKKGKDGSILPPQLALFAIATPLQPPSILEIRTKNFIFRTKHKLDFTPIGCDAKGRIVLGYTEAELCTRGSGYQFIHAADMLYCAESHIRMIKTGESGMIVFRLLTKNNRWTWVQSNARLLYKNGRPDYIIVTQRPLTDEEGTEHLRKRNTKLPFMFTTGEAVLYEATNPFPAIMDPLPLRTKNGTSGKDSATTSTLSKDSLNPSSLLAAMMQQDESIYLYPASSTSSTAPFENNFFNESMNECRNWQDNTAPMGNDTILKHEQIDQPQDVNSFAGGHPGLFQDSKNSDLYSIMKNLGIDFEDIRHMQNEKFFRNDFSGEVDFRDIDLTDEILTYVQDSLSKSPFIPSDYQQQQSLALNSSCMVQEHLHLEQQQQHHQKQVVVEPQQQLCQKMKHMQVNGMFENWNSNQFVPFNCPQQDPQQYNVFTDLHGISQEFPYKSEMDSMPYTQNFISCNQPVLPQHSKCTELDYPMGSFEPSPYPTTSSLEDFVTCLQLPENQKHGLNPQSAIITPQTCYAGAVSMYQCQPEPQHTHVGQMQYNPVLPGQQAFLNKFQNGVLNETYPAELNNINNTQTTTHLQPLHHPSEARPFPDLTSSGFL
Sequence of Aromatase (Homo sapiens) (P11511 whole entry, looked up): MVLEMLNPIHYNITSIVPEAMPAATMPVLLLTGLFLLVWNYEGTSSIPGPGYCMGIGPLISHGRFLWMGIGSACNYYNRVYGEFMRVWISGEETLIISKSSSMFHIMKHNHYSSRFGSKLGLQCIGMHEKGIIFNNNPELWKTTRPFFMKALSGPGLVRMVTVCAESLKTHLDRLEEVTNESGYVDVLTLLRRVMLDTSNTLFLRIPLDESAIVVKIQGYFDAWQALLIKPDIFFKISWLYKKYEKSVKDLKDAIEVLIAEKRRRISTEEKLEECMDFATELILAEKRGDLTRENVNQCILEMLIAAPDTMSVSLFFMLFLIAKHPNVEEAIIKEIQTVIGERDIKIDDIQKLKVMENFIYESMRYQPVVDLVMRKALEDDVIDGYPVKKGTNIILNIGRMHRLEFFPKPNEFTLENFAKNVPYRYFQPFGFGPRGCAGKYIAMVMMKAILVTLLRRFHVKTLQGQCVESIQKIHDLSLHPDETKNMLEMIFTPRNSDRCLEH
Sequence of Estrogen receptor (Homo sapiens) (P03372 whole entry, looked up): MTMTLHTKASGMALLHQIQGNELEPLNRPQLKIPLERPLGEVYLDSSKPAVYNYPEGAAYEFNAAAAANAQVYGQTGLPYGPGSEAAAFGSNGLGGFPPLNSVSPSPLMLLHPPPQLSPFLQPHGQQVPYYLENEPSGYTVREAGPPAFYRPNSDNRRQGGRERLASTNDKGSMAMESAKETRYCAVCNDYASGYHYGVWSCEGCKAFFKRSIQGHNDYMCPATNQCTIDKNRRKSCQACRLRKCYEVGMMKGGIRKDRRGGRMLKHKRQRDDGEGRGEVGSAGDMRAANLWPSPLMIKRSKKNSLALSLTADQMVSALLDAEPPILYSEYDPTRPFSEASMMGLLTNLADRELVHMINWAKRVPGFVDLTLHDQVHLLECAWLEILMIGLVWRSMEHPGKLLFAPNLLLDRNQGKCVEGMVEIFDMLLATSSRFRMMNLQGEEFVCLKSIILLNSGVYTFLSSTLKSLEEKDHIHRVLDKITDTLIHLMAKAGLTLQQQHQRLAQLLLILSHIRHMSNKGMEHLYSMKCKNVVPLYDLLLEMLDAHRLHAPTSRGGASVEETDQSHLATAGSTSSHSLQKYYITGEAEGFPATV

Consider `COc1ccc(NC(C)=O)cc1N`, for which the Potency result in assay [1], in assay [2], in assay [3], in [4], in assay [8] and in [9] was “inactive” throughout. For the same compound, the Potency result (in the assay with Aromatase (Homo sapiens); in [10]; in [11]; in assay [14]; in assay [17]) was “inactive” in each case. Besides, the result in assay [5], in [12], in [13], in assay [15] and in [16] was inactive. Moreover, the Potency in assay [6] was 54.7 µM [activator] (active) and inactive; in [7] it was 54.3 µM (active) and inactive.
As for `Fc1ccc(Br)cc1`, the Potency result in [1], in [2], in [3], in assay [4], in [6] and in [7] was “inactive” each time. Besides, the Potency result (in assay [8]; in [9]; in the assay with Aromatase (Homo sapiens); in assay [10]; in assay [11]; in [14]) was “inactive” in each case. For the same compound, the Potency entry in assay [17] was “inactive”. The result in [5], in [12], in [13], in assay [18] and in [15] was inactive.
`CN(C)CCCN`: the Potency entry in [1], in assay [2], in assay [3], in assay [4], in [6] and in assay [7] was “inactive” each time. Also, the Potency entry (in assay [8]; in assay [9]; with Aromatase (Homo sapiens); in assay [10]; in assay [11]; in assay [14]) was “inactive” in each case. Also, the Potency entry in assay [17] is “inactive”. For the same compound, the compound was called inactive in assay [5], in [12], in assay [13], in assay [18], in assay [15] and in [16].
In the case of `CCCCCCCC(=O)OC`, the Potency entry in assay [1], in assay [2], in assay [3], in assay [4], in assay [6] and in assay [7] was “inactive” each time. For the same compound, the Potency entry (in assay [8]; in assay [9]; in the assay with Aromatase (Homo sapiens); in [10]; in assay [11]; in assay [14]) was “inactive” in each case. Further, the Potency entry in [17] was “inactive”. The outcome in assay [5], in [12], in [13], in assay [19], in [18] and in assay [15] was inactive.
With `CC(=O)Nc1ccccc1`, the Potency result in [1], in assay [2], in assay [3], in assay [4], in assay [6] and in assay [7] was “inactive” each time. In addition, the Potency entry (in [8]; in assay [9]; with Aromatase (Homo sapiens); in assay [10]; in assay [11]; in assay [14]) was “inactive” throughout. In assay [17], the Potency result is “inactive”. The compound was called inactive in [5], in assay [12], in [13], in assay [19], in assay [18] and in [15]. For the same compound, in assay [16], the compound was called inactive.
`CCc1cccc(C)c1N`: the Potency result in [1], in assay [2], in assay [3], in assay [4], in assay [6] and in [7] was “inactive” in each case. Besides, the Potency entry (in assay [8]; in assay [9]; with Aromatase (Homo sapiens); in assay [10]; in assay [11]; in assay [14]) was “inactive” each time. Moreover, the Potency result in assay [17] was “inactive”. In addition, the result in assay [5], in assay [12], in assay [13], in assay [15] and in assay [16] was inactive.
`CCCCCCCCCC`: the Potency entry in [1], in assay [2], in [3], in [4], in [6] and in assay [7] was “inactive” each time. The Potency entry (in [8]; in [9]; with Aromatase (Homo sapiens); in assay [10]; in [11]; in [14]) was “inactive” throughout. In addition, the Potency entry in assay [17] is “inactive”. The outcome in assay [5], in assay [12], in assay [13], in assay [18] and in [15] was inactive.
